Data published in PubChem BioAssay (NCATS).
Records with an inconclusive call do not appear. Activity calls are given as the source filed them. Calls follow the shape of the dose curve; as a rule, active = well fitted curve in the direction sought with a large enough effect; inconclusive = small, poorly fitted or top-dose-only effect, or another doubt; inactive = no such curve, though single readings can be large; an effect the other way counts as inactive or inconclusive.

What was measured:
[1] = Inflammasome Signaling qHTS Counterscreen: IL-1-beta AlphaLISA counterscreen against the NCATS CANVASS Library (AID 1347381);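 also: cell-free check with purified IL-1β in medium and no THP-1 cells; series mostly up to about 57 µM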
Outline: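 Here, no cellular stimulation occurs; compounds in an 11-point series meet 4 pg purified IL-1-beta directly. Bead-based AlphaLISA detection follows (1 h acceptor/antibody, then 30 min donor, dark, room temperature), with excitation at 680 nm.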

[2] = Cytotoxicity qHTS for assessment of Hepg2 cells membrane integrity screened against the NCATS CANVASS Library (AID 1347387)
Description: (§1) Natural products and their derivatives continue to be wellsprings of nascent therapeutic potential. However, many laboratories have limited resources for biological evaluation, leaving their previously isolated or synthesized compounds largely or completely untested. To address this issue, the Canvass library of natural products was assembled (https://tripod.nih.gov/canvass), in collaboration with academic and industry researchers, for quantitative high-throughput screening (qHTS) across a diverse set of cell-based and biochemical assays. The pure (>85% purity by liquid chromatography/mass spectrometry [LC/MS]) Canvass library of 346 natural products were submitted by 45 academic laboratories and companies around the world. […] The library was formatted into 1536-well plates and evaluated in 50 qHTS (in an 11-pnt concentration series) bioassays with broad scope of disease-relevant mechanisms. The resulting data set from 50 different assays was then systematically analyzed to identify overall trends and specific natural products with interesting biological activities. […] The amount of fluorescence is proportional to the number of lysed cells. […]
Membrane Integrity-screen protocol: 1. […] The fluorescence signal was measured using the EnVision plate reader (PerkinElmer) using a 560 nm excitation and 590 nm emission filters.

[3] = qHTS for Activators of p53 Stress Response Pathway screened against the NCATS CANVASS Library (AID 1347388)
Outline: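 p53RE-bla HCT-116 cells (4000/well) were plated 5 h at 37C, exposed to compounds for 16 h at 37C over an 11-point concentration series, then loaded with CCF4 for 2 h at room temperature; 460/530 nm emission ratio read.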

[4] = qHTS assay for small molecule disruptors of mitochondrial membrane potential screened against the NCATS CANVASS Library (AID 1347389); also: series mostly up to about 46 µM; nearly all actives have a fitted effect of over 60% in size
Outline: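 Red/green fluorescence ratio read-out: J-aggregates ex 540/em 590 nm, monomers ex 490/em 535 nm. HepG2, 1 hr compound treatment, then 30 min Mito-MPS dye at 37C. 11-pt qHTS concentration series.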

[5] = Secretion counterscreen for inhibitors of the SERCaMP assay screened against the NCATS CANVASS Library (AID 1347390);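 also: light from luciferase secreted into medium read as a measure of general secretion; series mostly up to about 77 µM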
Outline: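 SH-SY5Y cells expressing constitutively secreted GLuc, 1000 cells/well, attached 4 h at 37C, then exposed to compounds (0.001 - 77 uM, 11-pnt series) for 20 h. Coelenterazine added; luminescence read to flag secretory-pathway interferers.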

[6] = qHTS for activators of Nrf2/ARE signaling pathway screened against the NCATS CANVASS Library (AID 1347391); also: nearly all actives have a fitted effect of over 60% in size
Outline: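 HepG2 ARE-bla; cpd 11-pt qHTS, 16 h 37C/5% CO2; CCF4 substrate 2 h RT; read ex 405 / em 460 + 530 nm. Viability by CellTiter-Glo luminescence, 30 min RT.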

[7] = qHTS for activators of dead-cell proteases activity screened against the NCATS CANVASS Library (AID 1347392);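 also: luminescence from protease leaking out of membrane-damaged cells cleaving impermeant substrate; rising signal means more cytotoxicity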
Description: as §1, with “luminescence directly correlates with” for “fluorescence is proportional to”, “percentage” for “number”, “cells undergoing cytotoxic stress.” for “lysed cells.”
Protease-screen assay protocol: 1. […] The luminescence readout was obtained using the ViewLux plate reader (PerkinElmer) using a clear emission filter, 2x binning, 1 sec exposure settings.

[8] = qHTS for inhibitors of ER calcium dysfunction: SERCaMP assay screened against the NCATS CANVASS Library (AID 1347393);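 also: series mostly up to about 77 µM; lower secreted reporter signal means inhibitor of ER calcium depletion; nearly all actives have a fitted effect of over 40% in size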
Outline: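 qHTS in SH-SY5Y reporter cells: 16 h compound pretreatment, 4 h thapsigargin, then secreted Gaussia luciferase measured by luminescence.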

[9] = Vero-766 cells viability qHTS against the NCATS CANVASS Library: Counterscreen for Zika virus inhibition assay (AID 1347394); also: series mostly up to about 46 µM; nearly all actives have a fitted effect of over 60% in size
Outline: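 Uninfected Vero 766 (African green monkey) cells, 1000/well, attached overnight, then exposed 72 h at 37C to compounds (11-point qHTS). Viability read by CellTiter-Glo luminescence; media-only wells served as 100% inhibition.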

[10] = qHTS for Antimalaria activity screened against the NCATS CANVASS Library (AID 1347380);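 also: Plasmodium falciparum strain Dd2 asexual parasites grown in red blood cells; series mostly up to about 29 µM; nearly all actives have a fitted effect of over 40% in size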
Outline: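 SYBR Green fluorescence (ex 485, em 535 nm) read after saponin/Triton lysis and 18 h further incubation; Dd2 asexual blood-stage parasites, 72 h compound exposure, 11-pt concentration series, 2.5% hematocrit, 0.3% parasitemia.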

Measured: outcome

C/C=C/C=C/C(CC(=O)O)Nc1ccc(C=O)cc1 (stereo not drawn)
not listed: [10]
inactive: all other assays above

CC1=C2C(=O)O[C@@H](c3ccoc3)[C@]2(C)CCC1
not listed: [4]
inactive: all other assays above
